# Unmarked numbers belong to inactive results. Results filed as inconclusive are left out. Where a call stands in place of a potency, no number is given. Activity calls are given as the source filed them. Unless noted, calls come from the whole dose curve; as a rule, active = well fitted curve in the direction sought with a large enough effect in the repeat runs; inconclusive = weak or mixed curves; inactive = no such curve, though single readings can be large; an effect the other way counts as inactive or inconclusive.
# Legend:
# [1] = qHTS assay to identify small molecule agonists of the TGF-beta/Smad signaling pathway - cell viability counter screen (AID 1346829); note: top concentration of the series differs between compounds; nearly all actives have a fitted effect of over 45% in size
# In short: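 After overnight seating at 37 C and 5% CO2, reporter cells got compounds for 5 hr and FRET substrate for 2 hr; cell viability then came from CellTiter-Glo luminescence.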
# [2] = qHTS assay to identify small molecule agonists of the TGF-beta/Smad signaling pathway (AID 1346859; active = well fitted activation curve with a large enough effect in the signal ratio in the repeat runs, not every such curve was filed as active; the % refers to the signal ratio; note: series mostly up to about 77 µM)
# In short: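 Dual-wavelength fluorescence (460/530 nm emission) quantified beta-lactamase expression under the Smad binding element in HEK 293T cells following 5 hr compound treatment at 37 C.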
# [3] = biological target: Thyrotropin-releasing hormone receptor (Homo sapiens) (UniProt P34981); experiment: qHTS assay to identify small molecule antagonists of the thyrotropin-releasing hormone receptor (TRHR) signaling pathway (AID 1346877; active = well fitted inhibition curve with a large enough effect in the repeat runs, not every such curve was filed as active; note: series mostly up to about 51 µM)
# Chain of Thyrotropin-releasing hormone receptor (Homo sapiens) (P34981 whole entry, looked up): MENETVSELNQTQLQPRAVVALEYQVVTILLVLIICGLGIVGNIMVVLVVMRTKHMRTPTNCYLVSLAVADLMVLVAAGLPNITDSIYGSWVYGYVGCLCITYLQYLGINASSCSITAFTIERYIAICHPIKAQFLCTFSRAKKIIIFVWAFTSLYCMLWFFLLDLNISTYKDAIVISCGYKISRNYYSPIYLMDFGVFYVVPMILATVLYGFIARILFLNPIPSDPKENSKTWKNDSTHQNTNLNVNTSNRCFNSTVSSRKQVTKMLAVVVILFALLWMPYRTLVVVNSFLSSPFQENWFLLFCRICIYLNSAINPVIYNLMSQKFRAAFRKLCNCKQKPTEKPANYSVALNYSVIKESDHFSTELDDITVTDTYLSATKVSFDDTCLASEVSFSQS
# In short: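 Screening used HEK293 cells engineered with TRHR, with a brief 5 min room-temperature compound exposure preceding addition of TRH to 1 nM. The read-out was kinetic calcium-dye fluorescence, concentration-response from 15 doses in triplicate.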
# [4] = biological target: Thyrotropin-releasing hormone receptor (Homo sapiens) (UniProt P34981); experiment: qHTS assay to identify small molecule agonists of the thyrotropin-releasing hormone receptor (TRHR) signaling pathway (AID 1346891; calls by dose curve;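 note: HEK293 cells expressing TRHR with calcium dye readout; series mostly up to about 58 µM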)
# In short: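 Kinetic fluorescence (3 min, 1 s intervals) reported intracellular calcium after compound transfer onto TRHR-Hek293 cells pre-loaded with dye for 2 h at 37 °C.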
# [5] = Human pregnane X receptor (PXR) small molecule agonists, qHTS cell viability counter screen (AID 1346977); note: nearly all actives have a fitted effect of over 50% in size
# In short: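 HepG2 cells stably carrying the PXR-Luc reporter are cultured with 5% charcoal-stripped FBS and treated with compounds for 24hr. CellTiter-Fluor is added at 23hr and fluorescence is read after 1hr.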
# [6] = Caspase-3/7 induction in HepG2 cells by small molecules, qHTS assay (AID 1346978); note: nearly all actives have a fitted effect of over 15% in size
# In short: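 Wild-type HepG2 cells (2,000/well) were settled 5 h at 37 C, 5% CO2, then exposed to compounds in DMSO for 17 h. Caspase-3/7 activity was read by luminescence 30 min after adding Caspase-Glo 3/7 reagent at room temperature.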
# [7] = Caspase-3/7 induction in CHO-K1 cells by small molecules, qHTS cell viability counter screen (AID 1346979); note: nearly all actives have a fitted effect of over 35% in size
# In short: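 Seeding: 1,500 CHO-K1 cells/well. Rest: 5hr, 37C. Treatment: compounds in DMSO, 16hr. Read: CellTiter-Fluor, 1hr, fluorescence.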
# [8] = Caspase-3/7 induction in CHO-K1 cells by small molecules, qHTS assay (AID 1346980); note: nearly all actives have a fitted effect of over 15% in size
# In short: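 Wild-type cells were seeded at 1,500 per well and settled 5 hr at 37 C, 5% CO2, then exposed to DMSO-dissolved compounds for 17 hr. Caspase-Glo 3/7 reagent was added, and luminescence was read after 30min at room temperature.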
# [9] = Caspase-3/7 induction in HepG2 cells by small molecules, qHTS cell viability counter screen (AID 1346981); note: series mostly up to about 92 µM; nearly all actives have a fitted effect of over 30% in size
# In short: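 Multiplexed with the caspase-3/7 assay: HepG2 cells, 16 hr compound treatment, CellTiter-Fluor viability detection by fluorescence.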
# [10] = biological target: Nuclear receptor subfamily 1 group I member 2 (Homo sapiens) (UniProt O75469); experiment: Human pregnane X receptor (PXR) small molecule agonists, qHTS assay (AID 1346982); note: nearly all actives have a fitted effect of over 35% in size
# Chain of Nuclear receptor subfamily 1 group I member 2 (Homo sapiens) (O75469 whole entry, looked up): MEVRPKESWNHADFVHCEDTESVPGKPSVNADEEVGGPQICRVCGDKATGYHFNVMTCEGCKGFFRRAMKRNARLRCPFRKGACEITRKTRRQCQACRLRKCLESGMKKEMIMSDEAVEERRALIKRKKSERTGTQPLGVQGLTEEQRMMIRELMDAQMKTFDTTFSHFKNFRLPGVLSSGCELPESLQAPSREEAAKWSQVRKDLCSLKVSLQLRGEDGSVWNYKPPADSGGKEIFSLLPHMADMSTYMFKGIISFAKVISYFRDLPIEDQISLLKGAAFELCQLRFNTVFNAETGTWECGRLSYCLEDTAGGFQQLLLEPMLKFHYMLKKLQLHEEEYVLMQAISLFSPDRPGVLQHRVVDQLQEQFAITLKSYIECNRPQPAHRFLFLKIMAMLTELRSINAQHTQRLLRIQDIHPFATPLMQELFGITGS
# In short: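 We seeded PXR-Luc HepG2 cells in assay medium containing 5% charcoal-stripped FBS, added compounds 5 hr later, incubated 24 hr, and read luminescence with ONE-Glo reagent.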
# [11] = biological target: Cytochrome P450 2D6 (Homo sapiens) (UniProt P10635); experiment: Cytochrome P450 Family 2 Subfamily D Member 6 (CYP2D6) small molecule antagonists: luciferase reporter qHTS assay (AID 1671196); note: nearly all actives have a fitted effect of over 50% in size; note: potency is the fitted concentration of half-maximal effect
# Chain of Cytochrome P450 2D6 (Homo sapiens) (P10635 whole entry, looked up): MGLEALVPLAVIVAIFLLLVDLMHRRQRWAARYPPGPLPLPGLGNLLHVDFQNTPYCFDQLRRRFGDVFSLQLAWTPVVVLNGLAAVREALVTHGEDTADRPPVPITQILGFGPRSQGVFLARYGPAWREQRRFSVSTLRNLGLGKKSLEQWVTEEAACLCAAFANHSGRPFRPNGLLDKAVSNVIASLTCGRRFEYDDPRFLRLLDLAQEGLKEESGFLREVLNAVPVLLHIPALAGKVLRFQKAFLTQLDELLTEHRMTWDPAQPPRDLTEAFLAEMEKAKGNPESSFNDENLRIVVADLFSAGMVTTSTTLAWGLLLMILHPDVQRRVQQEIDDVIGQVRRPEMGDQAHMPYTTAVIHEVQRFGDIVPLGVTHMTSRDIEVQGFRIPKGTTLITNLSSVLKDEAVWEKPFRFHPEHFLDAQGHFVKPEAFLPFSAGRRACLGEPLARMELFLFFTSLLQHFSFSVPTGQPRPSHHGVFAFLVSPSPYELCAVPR
# In short: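 Luminescence (RLU), read 20 min after detection reagent, indicated CYP2D6 conversion of proluciferin to luciferin during a 1 h NADPH-dependent reaction at room temperature.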
# [12] = biological target: Cytochrome P450 2C19 (Homo sapiens) (UniProt P33261); experiment: Cytochrome P450 Family 2 Subfamily C Member 19 (CYP2C19) small molecule antagonists: luciferase reporter qHTS assay (AID 1671197); note: series mostly up to about 120 µM; nearly all actives have a fitted effect of over 65% in size
# Chain of Cytochrome P450 2C19 (Homo sapiens) (P33261 whole entry, looked up): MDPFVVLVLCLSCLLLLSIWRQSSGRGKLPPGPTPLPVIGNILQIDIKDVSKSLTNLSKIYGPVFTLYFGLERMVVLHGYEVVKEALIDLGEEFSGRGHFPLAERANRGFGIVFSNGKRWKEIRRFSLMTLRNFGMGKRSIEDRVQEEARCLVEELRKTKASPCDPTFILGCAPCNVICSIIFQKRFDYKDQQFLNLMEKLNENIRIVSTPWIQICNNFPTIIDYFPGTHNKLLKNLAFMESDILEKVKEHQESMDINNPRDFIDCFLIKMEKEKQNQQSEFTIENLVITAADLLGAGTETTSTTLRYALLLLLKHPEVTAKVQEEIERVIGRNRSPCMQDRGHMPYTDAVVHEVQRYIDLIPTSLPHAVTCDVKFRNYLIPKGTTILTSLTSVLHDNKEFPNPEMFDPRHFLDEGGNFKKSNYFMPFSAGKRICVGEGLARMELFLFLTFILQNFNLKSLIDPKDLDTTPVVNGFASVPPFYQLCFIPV
# In short: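 Inhibition of CYP2C19 was scored from loss of luminescence in a P450-Glo proluciferin substrate assay, NADPH-started and run 1 h at 37C, with ketoconazole as positive control.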
# [13] = biological target: Cytochrome P450 2C9 (Homo sapiens) (UniProt P11712); experiment: Cytochrome P450 Family 2 Subfamily C Member 9 (CYP2C9) small molecule antagonists: luciferase reporter qHTS assay (AID 1671198); note: nearly all actives have a fitted effect of over 50% in size; note: potency is the fitted concentration of half-maximal effect
# Chain of Cytochrome P450 2C9 (Homo sapiens) (P11712 whole entry, looked up): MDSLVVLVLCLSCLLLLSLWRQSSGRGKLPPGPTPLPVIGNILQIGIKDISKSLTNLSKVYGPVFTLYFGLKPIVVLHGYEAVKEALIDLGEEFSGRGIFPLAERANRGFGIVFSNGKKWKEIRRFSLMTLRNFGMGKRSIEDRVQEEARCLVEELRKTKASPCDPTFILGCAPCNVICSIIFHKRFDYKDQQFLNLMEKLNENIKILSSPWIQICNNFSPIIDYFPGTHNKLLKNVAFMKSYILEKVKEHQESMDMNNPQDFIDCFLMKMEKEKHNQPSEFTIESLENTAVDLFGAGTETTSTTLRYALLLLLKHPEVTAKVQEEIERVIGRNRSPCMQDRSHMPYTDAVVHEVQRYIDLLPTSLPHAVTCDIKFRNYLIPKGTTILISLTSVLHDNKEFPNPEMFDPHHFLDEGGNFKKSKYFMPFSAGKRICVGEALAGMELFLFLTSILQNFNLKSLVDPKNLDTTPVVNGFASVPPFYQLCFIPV
# In short: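 CYP2C9 activity was measured with a P450-Glo proluciferin substrate. Enzyme–substrate mix was held with compound for 10 min at room temperature, then NADPH regeneration solution was added for 1 h at 37C. Luciferin product was read as luminescence.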
# [14] = biological target: Voltage-gated inwardly rectifying potassium channel KCNH2 (Homo sapiens) (UniProt Q12809); experiment: Human Ether-a-go-go-Related Gene (hERG) channel small molecule antagonists: fluorescence cell-based qHTS assay (AID 1671200);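 note: hERG-expressing U2OS cells given a thallium stimulus after FluxOR II dye loading; series mostly up to about 77 µM; nearly all actives have a fitted effect of over 50% in size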
# Chain of Voltage-gated inwardly rectifying potassium channel KCNH2 (Homo sapiens) (Q12809 whole entry, looked up): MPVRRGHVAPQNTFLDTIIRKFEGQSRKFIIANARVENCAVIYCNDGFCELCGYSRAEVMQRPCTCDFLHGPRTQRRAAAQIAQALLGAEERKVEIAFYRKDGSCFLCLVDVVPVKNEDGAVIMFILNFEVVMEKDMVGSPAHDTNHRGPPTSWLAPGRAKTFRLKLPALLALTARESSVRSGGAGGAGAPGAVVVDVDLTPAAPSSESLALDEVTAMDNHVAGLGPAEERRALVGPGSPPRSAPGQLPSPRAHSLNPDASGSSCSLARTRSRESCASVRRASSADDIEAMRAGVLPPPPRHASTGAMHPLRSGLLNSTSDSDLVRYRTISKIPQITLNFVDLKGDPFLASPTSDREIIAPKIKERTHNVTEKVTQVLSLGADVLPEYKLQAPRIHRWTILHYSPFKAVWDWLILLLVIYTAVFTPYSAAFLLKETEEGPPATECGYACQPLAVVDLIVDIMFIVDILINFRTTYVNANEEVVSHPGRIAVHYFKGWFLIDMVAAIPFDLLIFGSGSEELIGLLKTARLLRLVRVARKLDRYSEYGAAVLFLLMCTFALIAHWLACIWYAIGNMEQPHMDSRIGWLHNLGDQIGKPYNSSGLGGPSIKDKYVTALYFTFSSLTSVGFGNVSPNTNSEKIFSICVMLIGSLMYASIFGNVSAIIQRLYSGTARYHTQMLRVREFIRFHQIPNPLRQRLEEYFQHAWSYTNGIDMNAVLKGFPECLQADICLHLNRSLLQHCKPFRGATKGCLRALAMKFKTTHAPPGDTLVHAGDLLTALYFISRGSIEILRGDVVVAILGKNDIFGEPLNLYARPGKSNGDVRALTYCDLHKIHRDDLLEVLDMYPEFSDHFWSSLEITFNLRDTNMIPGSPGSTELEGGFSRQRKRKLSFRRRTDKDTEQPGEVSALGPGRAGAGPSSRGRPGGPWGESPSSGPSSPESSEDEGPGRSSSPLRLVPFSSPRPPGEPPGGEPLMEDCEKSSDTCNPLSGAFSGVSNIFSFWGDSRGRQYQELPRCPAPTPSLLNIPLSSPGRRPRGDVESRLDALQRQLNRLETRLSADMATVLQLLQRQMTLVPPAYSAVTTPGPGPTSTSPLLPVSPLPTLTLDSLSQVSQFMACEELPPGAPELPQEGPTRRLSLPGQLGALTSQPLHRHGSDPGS
# In short: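 First, 1000 cells per well are seeded and cultured overnight at 37 C. Next, FluxOR II dye is loaded for 1 h at room temperature, protected from light. After 10 more minutes, stimulus is added and fluorescence is read.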
# [15] = biological target: Cytochrome P450 3A4 (Homo sapiens) (UniProt P08684); experiment: Cytochrome P450 Family 3 Subfamily A Member 4 (CYP3A4) small molecule antagonists: luciferase reporter qHTS assay (AID 1671201); note: nearly all actives have a fitted effect of over 50% in size; note: potency is the fitted concentration of half-maximal effect
# Chain of Cytochrome P450 3A4 (Homo sapiens) (P08684 whole entry, looked up): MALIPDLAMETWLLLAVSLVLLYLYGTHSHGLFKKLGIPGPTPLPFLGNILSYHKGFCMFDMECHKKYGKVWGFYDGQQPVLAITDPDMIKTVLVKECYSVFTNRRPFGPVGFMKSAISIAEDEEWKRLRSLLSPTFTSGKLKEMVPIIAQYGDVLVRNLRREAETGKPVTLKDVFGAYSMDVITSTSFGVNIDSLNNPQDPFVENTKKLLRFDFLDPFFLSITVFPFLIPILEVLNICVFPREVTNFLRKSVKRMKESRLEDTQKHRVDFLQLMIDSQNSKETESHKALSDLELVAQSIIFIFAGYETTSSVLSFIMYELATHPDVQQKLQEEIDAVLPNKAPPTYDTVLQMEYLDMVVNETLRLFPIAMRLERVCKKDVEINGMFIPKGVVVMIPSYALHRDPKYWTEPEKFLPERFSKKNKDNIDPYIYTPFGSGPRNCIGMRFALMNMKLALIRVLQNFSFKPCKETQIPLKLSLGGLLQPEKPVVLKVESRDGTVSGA
# In short: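 Enzyme and proluciferin substrate are mixed with test chemicals for 10 min, then NADPH regeneration system drives turnover for 1 h at room temperature. A detection reagent halts the reaction; luminescence after 20 min gives relative activity.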
# [16] = biological target: Cytochrome P450 1A2 (Homo sapiens) (UniProt P05177); experiment: Cytochrome P450 Family 1 Subfamily A Member 2 (CYP1A2) small molecule antagonists: luciferase reporter qHTS assay (AID 1671199); note: nearly all actives have a fitted effect of over 50% in size; note: potency is the fitted concentration of half-maximal effect
# Chain of Cytochrome P450 1A2 (Homo sapiens) (P05177 whole entry, looked up): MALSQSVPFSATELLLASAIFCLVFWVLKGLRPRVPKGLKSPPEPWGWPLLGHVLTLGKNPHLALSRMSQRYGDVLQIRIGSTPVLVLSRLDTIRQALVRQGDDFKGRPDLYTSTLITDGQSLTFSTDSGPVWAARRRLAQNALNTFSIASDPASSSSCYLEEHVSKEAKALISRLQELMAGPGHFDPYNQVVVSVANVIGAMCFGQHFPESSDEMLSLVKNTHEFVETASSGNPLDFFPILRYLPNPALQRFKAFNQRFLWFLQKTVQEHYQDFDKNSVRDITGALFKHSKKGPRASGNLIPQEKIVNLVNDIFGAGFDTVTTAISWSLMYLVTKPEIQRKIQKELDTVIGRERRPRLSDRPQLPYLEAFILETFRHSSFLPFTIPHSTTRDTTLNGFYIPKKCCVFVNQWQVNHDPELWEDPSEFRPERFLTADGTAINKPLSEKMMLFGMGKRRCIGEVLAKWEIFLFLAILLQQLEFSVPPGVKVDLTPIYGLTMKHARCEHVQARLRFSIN
# In short: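 CYP1A2 turnover of a luminogenic substrate was quantified after 1 h with NADPH regeneration at room temperature. Furafylline served as positive control.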
SMILES,outcome [1],outcome [2],outcome [3],outcome [4],outcome [5],outcome [6],Potency [7],outcome [8],outcome [9],Potency [10],Potency [11],Potency [12],Potency [13],Potency [14],Potency [15],Potency [16]
CC(=O)O[C@H]1C[C@@H]2CC[C@@]1(C)C2(C)C,inactive,inactive,inactive,inactive,inactive,inactive,inactive,inactive,inactive,inactive,inactive,inactive,inactive,inactive,inactive,–
O=C(O)CCCCCC(=O)O,inactive,inactive,inactive,inactive,inactive,inactive,inactive,inactive,inactive,inactive,–,inactive,inactive,inactive,inactive,inactive
C=CCCCCCCCC,inactive,inactive,inactive,inactive,inactive,inactive,inactive,inactive,inactive,inactive,inactive,inactive,–,inactive,–,–
CC(O)COC(C)(C)C (stereo not given),inactive,inactive,inactive,inactive,inactive,inactive,inactive,inactive,inactive,inactive,–,–,–,inactive,inactive,–
c1ccc(-c2nn[nH]n2)cc1,inactive,inactive,inactive,inactive,inactive,inactive,inactive,inactive,inactive,inactive,inactive,inactive,–,inactive,inactive,–
COC(=O)c1cc(Cl)cc(Cl)c1,inactive,inactive,inactive,inactive,inactive,inactive,inactive,inactive,inactive,inactive,inactive,inactive,inactive,inactive,inactive,–
COC(=O)c1cccc(Cl)c1,inactive,inactive,inactive,inactive,inactive,inactive,inactive,inactive,inactive,inactive,–,–,inactive,inactive,–,–
CC(Oc1cc(Cl)ccc1Cl)C(=O)O (stereo not given),inactive,inactive,inactive,inactive,inactive,inactive,inactive,inactive,–,inactive,inactive,inactive,71 µM (active),inactive,–,–
C/C(=C1\CCOC(=O)S1)N(C=O)Cc1cnc(C)nc1N,inactive,inactive,inactive,inactive,inactive,inactive,inactive,inactive,inactive,inactive,13.8 µM (active),–,inactive,inactive,15.5 µM (active),–
COc1nc(N)nc2nc[nH]c12,inactive,inactive,inactive,inactive,inactive,inactive,inactive,inactive,inactive,inactive,10 µM (active),–,inactive,inactive,–,17.9 µM (active)
C[C@@H](O)C(=O)O,inactive,inactive,inactive,inactive,inactive,inactive,inactive,inactive,inactive,inactive,inactive,–,inactive,inactive,inactive,inactive
COC(C)(OC)OC,inactive,inactive,inactive,inactive,inactive,inactive,inactive,inactive,inactive,inactive,inactive,inactive,inactive,inactive,inactive,–
CC/C=C\CCOC(=O)c1ccccc1O,inactive,inactive,inactive,inactive,inactive,inactive,inactive,inactive,inactive,–,inactive,–,–,–,inactive,31.7 µM (active)
CC(C)CO,inactive,inactive,inactive,inactive,inactive,inactive,inactive,inactive,inactive,inactive,–,–,inactive,–,–,–
CC(C)CCOC(=O)c1ccccc1,inactive,inactive,inactive,inactive,inactive,inactive,inactive,inactive,inactive,inactive,inactive,inactive,inactive,inactive,inactive,–
CN(C)C(C)(C)CO,inactive,inactive,inactive,–,inactive,inactive,inactive,inactive,inactive,inactive,inactive,inactive,inactive,inactive,inactive,inactive
